From PubChem BioAssay (NCI)
The panel holds about 83,000 compounds, 20% with a hit somewhere; the sample as a whole holds those more often.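 Negative percent growth values reflect cell death: -40 means 40% of the cells present at the start died, and -100 means all died.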 The source made the active and inactive calls. How the source made its calls: active means growth percent below 10; inactive means the rest.

How the values were obtained:
Experiment in all cases: NCI-60 one-dose screen, 48 h (100 = growth as untreated, 0 = no growth, -100 = all killed)
[1] = system: HCT-15 colon; details: 10 µM unless noted
[2] = system: HT29 colon; details: 10 µM unless noted
[3] = system: SNB-75 CNS; details: 10 µM unless noted
[4] = system: SNB-19 CNS; details: 10 µM unless noted
[5] = system: U251 CNS; details: 10 µM unless noted
[6] = system: PC-3 prostate; details: 10 µM unless noted
[7] = system: SK-MEL-5 melanoma; details: 10 µM unless noted
[8] = system: UACC-62 melanoma; details: 10 µM unless noted
[9] = system: SK-MEL-28 melanoma; details: 10 µM unless noted
[10] = system: SK-MEL-2 melanoma; details: 10 µM unless noted
[11] = system: EKVX NSCLC; details: 10 µM unless noted
[12] = system: SN12C renal; details: 10 µM unless noted
[13] = system: UO-31 renal; details: 10 µM unless noted
[14] = system: TK-10 renal; details: 10 µM unless noted
[15] = system: ACHN renal; details: 10 µM unless noted
[16] = system: CAKI-1 renal; details: 10 µM unless noted
[17] = system: A498 renal; details: 10 µM
[18] = system: HL-60(TB) leukemia; details: 10 µM unless noted
[19] = system: CCRF-CEM leukemia; details: 10 µM unless noted
[20] = system: LOX IMVI melanoma; details: 10 µM unless noted

Measured: growth

Cc1cc(N(CCCl)CCCl)ccc1/C=N\NC(=O)c1ccncc1
inactive: [1] 88.9% | [2] 98.3% | [3] 87.1% | [4] 106% | [5] 90.5% | [6] 88.9% | [7] 76.1% | [8] 53.1% | [9] 99.7% | [10] 120% | [11] 94.3% | [12] 64.5% | [13] 82.5% | [14] 93.1% | [15] 73.9% | [16] 33.2% | [18] 53.4% | [19] 68.2%
active: [17] -94.9%

Clc1ccc2nnnn2n1
active: [10] -12.1% | [13] 5.04% | [18] -25.8%
inactive: [1] 24.7% | [2] 12.9% | [3] 80.3% | [4] 91.7% | [5] 34.4% | [6] 25.7% | [7] 30.2% | [8] 45.4% | [20] 16.3% | [11] 90% | [12] 51.2% | [14] 37.5% | [15] 43% | [19] 19.6%

[Cl][Hg][n]1c(-c2ccco2)nc2ccccc21
inactive: [1] 92% | [2] 104% | [3] 91.7% | [4] 93.1% | [5] 91.5% | [6] 98.5% | [7] 97% | [8] 95.8% | [20] 15.4% | [10] 93.5% | [11] 111% | [12] 94.8% | [13] 103% | [14] 124% | [15] 96.6% | [16] 107% | [17] 114% | [18] 95.5% | [19] 89.9%

CCCCCC1(CCBr)C(=O)NC(=O)NC1=O
inactive: [1] 97.7% | [2] 107% | [3] 99.2% | [4] 111% | [5] 93.4% | [6] 100% | [7] 109% | [8] 108% | [20] 104% | [10] 105% | [12] 107% | [13] 86.7% | [14] 111% | [15] 102% | [17] 88.4% | [19] 102%

CC[C@H](C)[C@H](NC(=O)[C@H]1CCCCN1C)C(=O)N(C)[C@H](CC(=O)c1nc(C(=O)N[C@@H](Cc2ccccc2)C[C@H](C)C(=O)O)cs1)C(C)C
active: [18] -7.69%
inactive: [1] 99.2% | [2] 78% | [3] 49.3% | [4] 55.5% | [5] 45.9% | [6] 78.3% | [7] 56.1% | [8] 32.2% | [20] 47.2% | [10] 37.8% | [11] 91.5% | [12] 83.8% | [13] 88.6% | [14] 97.2% | [15] 109% | [17] 73.4% | [19] 21.2%

CCOC(=O)[C@@H](C)C[C@H](Cc1ccccc1)NC(=O)c1csc([C@@H](C[C@H](C(C)C)N(C)C(=O)[C@@H](NC(=O)[C@H]2C[C@H](O)CCN2C)C(C)C)OC(C)=O)n1
active: [1] 9.76% | [2] 0.338% | [7] -4.08% | [18] -27.1% | [19] 4.67%
inactive: [3] 10.6% | [4] 21.8% | [5] 10.1% | [6] 24.5% | [8] 38.4% | [20] 18.2% | [10] 16.8% | [11] 47.6% | [12] 20.6% | [13] 36.1% | [14] 38.4% | [15] 19.7% | [16] 30.9%

Cc1ccc(C(Cc2ccccc2)NCCO)cc1 (stereo unspecified)
inactive: [1] 103% | [2] 65.4% | [3] 87.1% | [4] 99.3% | [5] 87.8% | [6] 69.4% | [7] 98.4% | [8] 94.7% | [20] 100% | [10] 54.7% | [11] 100% | [12] 102% | [13] 86.1% | [14] 88% | [16] 98% | [17] 97.9% | [18] 91.4% | [19] 98.5%

CN(C)CC(C(=O)Cc1ccccc1)c1ccccc1 (stereo unspecified)
active: [13] -74% | [14] -38.1%
inactive: [1] 37.2% | [2] 30% | [3] 73.4% | [4] 100% | [5] 110% | [6] 73.2% | [7] 97.2% | [8] 112% | [9] 96.5% | [10] 82.2% | [11] 110% | [12] 93.6% | [15] 102% | [16] 82.1% | [18] 66.3% | [19] 67.1%

CC[C@@H]1[C@@H](C)O[C@@](O)([C@@H](C)[C@H](O)[C@H](C)[C@H]2OC(=O)/C=C/C=C/[C@H](C)[C@@H]([C@@H](C)[C@@H](O)[C@H](C)[C@@]3(O)C[C@@H](O[C@H]4C[C@@H](O)[C@H](O)C(C)O4)[C@H](CC)[C@@H](C)O3)OC(=O)/C=C/C=C/[C@@H]2C)C[C@H]1O[C@@H]1C[C@@H](O)[C@H](O)C(C)O1 (stereo partly specified)
active: [1] -84.4% | [2] -84% | [3] -97.6% | [4] -81.6% | [5] -92.8% | [6] -88.4% | [7] -96.2% | [8] -73.3% | [20] -94% | [10] -92% | [11] -88.6% | [12] -75.1% | [13] -97% | [15] -96.8% | [16] -98.4% | [17] -97.5% | [18] -73.3% | [19] -61.5%

CNC(=O)Oc1cccc(C(F)(F)F)c1
inactive: [1] 117% | [2] 108% | [3] 113% | [4] 103% | [5] 114% | [6] 104% | [7] 105% | [8] 97.7% | [9] 105% | [10] 106% | [11] 139% | [12] 93.7% | [13] 96.3% | [14] 105% | [15] 114% | [16] 117% | [17] 106% | [18] 114% | [19] 90.6%

O=C(Nc1ccncc1F)c1cn(CC2CC2)c2ccccc12
inactive: [1] 97.3% | [2] 102% | [3] 103% | [4] 97.2% | [5] 98.4% | [6] 97.6% | [7] 97.3% | [8] 95.3% | [20] 97% | [10] 98.8% | [11] 89.2% | [12] 102% | [13] 93.9% | [14] 103% | [15] 108% | [16] 98.2% | [17] 91% | [18] 100% | [19] 102%

Cc1cccc(N2CCN(C(C)C#N)CC2)c1 (stereo unspecified)
inactive: [1] 106% | [2] 105% | [3] 106% | [4] 115% | [5] 103% | [6] 102% | [7] 105% | [8] 111% | [20] 94.7% | [10] 104% | [11] 100% | [12] 103% | [13] 84% | [14] 119% | [15] 104% | [16] 95% | [18] 94.2% | [19] 107%

COc1cc(C=Nc2cccc(C(=O)O)c2)ccc1N(CCCl)CCCl
inactive: [1] 97.8% | [2] 98.1% | [3] 101% | [4] 102% | [5] 100% | [6] 101% | [7] 98.7% | [8] 96.7% | [20] 101% | [10] 108% | [12] 98.5% | [13] 84.6% | [14] 125% | [15] 81.8% | [16] 95% | [17] 102% | [18] 110% | [19] 102%

CC(C)(C)N1CC1C#N (stereo unspecified)
inactive: [1] 99.6% | [2] 105% | [3] 98.3% | [4] 97.2% | [5] 100% | [6] 103% | [7] 105% | [8] 104% | [20] 101% | [9] 110% | [12] 103% | [13] 92.1% | [14] 98% | [15] 101% | [16] 92.6% | [17] 105% | [18] 98.3% | [19] 101%

Cc1ccc(C(=O)NCCCOc2ccc(N3C(N)=NC(N)=NC3(C)C)cc2Cl)cc1S(=O)(=O)F
inactive: [1] 102% | [2] 59.4% | [3] 87.6% | [4] 72.2% | [5] 37.6% | [6] 28.5% | [7] 32.9% | [8] 30.1% | [20] 26.7% | [10] 70.1% | [11] 79.3% | [12] 35.2% | [13] 105% | [14] 103% | [15] 110% | [17] 118% | [18] 30.2% | [19] 55.1%
